Test results as given in PubChem BioAssay (EPA / NIEHS).
Where “and” joins values, the source holds several entries; their conditions need not be identical. Equal entries are not always repeated. Results filed as inconclusive are left out. Calls of active or inactive are those of the source. Rule for the calls: active = hit-call score of the fitted dose curve at least 0.9, where 1 is the maximum; inconclusive = response in the unintended direction; inactive = score below 0.9.

molecular target: Androgen Receptor/SRC-1 Co-activator, AR (gene 367) (UniProt P10275); assay: OT_AR_ARSRC1_0960: Odyssey Thera (OT) 16-hour HEK293T Protein-Complementation Assay for Androgen Receptor/SRC-1 Co-activator (AID 2283353);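 note: actives raise the signal above DMSO so potency reflects increased AR and SRC-1 complex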
Sequence (P10275 whole entry, looked up, the tested form may be a part): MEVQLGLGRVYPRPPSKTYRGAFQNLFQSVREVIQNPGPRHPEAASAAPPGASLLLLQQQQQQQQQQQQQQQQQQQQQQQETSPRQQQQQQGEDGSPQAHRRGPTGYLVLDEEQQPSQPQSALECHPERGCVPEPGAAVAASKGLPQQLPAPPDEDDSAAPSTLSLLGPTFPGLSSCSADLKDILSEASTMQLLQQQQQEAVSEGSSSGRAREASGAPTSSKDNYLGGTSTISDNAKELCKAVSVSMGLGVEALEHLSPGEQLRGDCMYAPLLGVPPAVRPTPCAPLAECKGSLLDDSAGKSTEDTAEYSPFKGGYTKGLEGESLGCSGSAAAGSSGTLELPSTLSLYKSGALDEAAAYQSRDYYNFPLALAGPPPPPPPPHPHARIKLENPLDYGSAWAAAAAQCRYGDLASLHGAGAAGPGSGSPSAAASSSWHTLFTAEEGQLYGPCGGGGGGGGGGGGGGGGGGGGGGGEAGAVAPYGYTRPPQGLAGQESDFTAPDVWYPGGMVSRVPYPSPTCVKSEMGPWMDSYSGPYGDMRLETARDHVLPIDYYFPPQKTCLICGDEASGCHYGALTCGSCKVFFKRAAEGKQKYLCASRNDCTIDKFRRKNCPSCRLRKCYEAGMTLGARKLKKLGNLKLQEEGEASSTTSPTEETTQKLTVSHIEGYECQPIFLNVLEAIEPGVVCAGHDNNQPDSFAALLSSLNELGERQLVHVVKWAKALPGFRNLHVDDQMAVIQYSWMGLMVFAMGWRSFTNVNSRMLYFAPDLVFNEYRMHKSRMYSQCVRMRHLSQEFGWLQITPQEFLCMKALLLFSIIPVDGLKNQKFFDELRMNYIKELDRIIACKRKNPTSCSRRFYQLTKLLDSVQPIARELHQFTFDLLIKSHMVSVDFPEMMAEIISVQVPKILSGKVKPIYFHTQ
Procedure, shortened: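 Sixteen-hour cell assay: Venus halves fused to AR and SRC-1 in HEK293T report binding. Images at 488/635 nm give an N/C ratio in the 488 nm channel over ≥400 cells, analysed as signal increase over DMSO.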

SMILES	AC50	outcome
Cc1cc(N=Nc2ccccc2C)ccc1N	36 µM (active)	
O=C(Nc1ccccc1)c1ccccc1I		inactive
CCNS(=O)(=O)C(F)(F)C(F)(F)C(F)(F)C(F)(F)C(F)(F)C(F)(F)C(F)(F)C(F)(F)F		inactive
CC(C)(O)c1cnn2c(-c3ccc(F)c(-c4c(F)cccc4C#N)c3)cnc2n1	31.7 µM (active)	
C[C@]12C=CC3=C4CCC(=O)C=C4CC[C@H]3[C@@H]1CC[C@@H]2O	1.14 nM (active) and 2.3 nM (active) and 30 nM (active)	

molecular target: Androgen Receptor/SRC-1 Co-activator, AR (gene 367) (UniProt P10275); assay: OT_AR_ARSRC1_0480: Odyssey Thera (OT) 8-hour HEK293T Protein-Complementation Assay for Androgen Receptor/SRC-1 Co-activator (AID 2283354);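 note: hits raise the complementation signal above DMSO so AC50 marks enhancers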
Procedure, shortened: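 Split-Venus PCA, stable HEK293T, AR/SRC-1 fusions; 8 h exposure. Readout: 488nm N/C fluorescence ratio, ≥400 cells/image; fitted upward vs DMSO baseline.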

SMILES	AC50	outcome
Cc1cc(N=Nc2ccccc2C)ccc1N	67.5 µM (active)	
O=C(Nc1ccccc1)c1ccccc1I		inactive
CCNS(=O)(=O)C(F)(F)C(F)(F)C(F)(F)C(F)(F)C(F)(F)C(F)(F)C(F)(F)C(F)(F)F		inactive
C[N+](C)(C)CC1CO1 (stereo not given)		inactive
CC(C)(O)c1cnn2c(-c3ccc(F)c(-c4c(F)cccc4C#N)c3)cnc2n1		inactive
